{
  "source": "PubChem BioAssay AID1159580",
  "about": "(chemical genetic matrix, 2015)",
  "assay": "chemical genetic growth profiling, strain panel (AID 1159580);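 note: tested at 20 µM; growth read once vehicle control cultures reached saturation at 30 °C; 1 = growth at the plate median or of vehicle wells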",
  "settings": "growth OD",
  "key": {"[1]": {"settings": "S. cerevisiae deletion strains, locus YAL013W, strain DEP1, stronger effect = lower value"}, "[2]": {"settings": "S. cerevisiae deletion strains, locus YBR229C, strain ROT2, stronger effect = lower value"}, "[3]": {"settings": "S. cerevisiae deletion strains, locus YCL061C, strain MRC1, stronger effect = lower value"}, "[4]": {"settings": "S. cerevisiae deletion strains, locus YDL101C, strain DUN1, stronger effect = lower value"}, "[5]": {"settings": "S. cerevisiae deletion strains, locus YDR150W, strain NUM1, stronger effect = lower value"}, "[6]": {"settings": "S. cerevisiae deletion strains, locus YEL061C, strain CIN8, stronger effect = lower value"}, "[7]": {"settings": "S. cerevisiae deletion strains, locus YGR078C, strain PAC10, stronger effect = lower value"}, "[8]": {"settings": "S. cerevisiae deletion strains, locus YHR030C, strain SLT2, stronger effect = lower value"}, "[9]": {"settings": "S. cerevisiae deletion strains, locus YHR087W, strain rtc3, stronger effect = lower value"}, "[10]": {"settings": "S. cerevisiae deletion strains, locus YJR043C, strain POL32, stronger effect = lower value"}, "[11]": {"settings": "S. cerevisiae deletion strains, locus YJR075W, strain HOC1, stronger effect = lower value"}, "[12]": {"settings": "S. cerevisiae deletion strains, locus YLR039C, strain RIC1, stronger effect = lower value"}, "[13]": {"settings": "S. cerevisiae deletion strains, locus YLR058C, strain SHM2 (second series), stronger effect = lower value"}, "[14]": {"settings": "S. cerevisiae deletion strains, locus YLR085C, strain ARP6, stronger effect = lower value"}, "[15]": {"settings": "S. cerevisiae deletion strains, locus YLR262C, strain YPT6, stronger effect = lower value"}, "[16]": {"settings": "S. cerevisiae deletion strains, locus YML094W, strain GIM5, stronger effect = lower value"}, "[17]": {"settings": "S. cerevisiae deletion strains, locus YMR219W, strain ESC1, stronger effect = lower value"}, "[18]": {"settings": "S. cerevisiae deletion strains, locus YMR263W, strain SAP30, stronger effect = lower value"}, "[19]": {"settings": "S. cerevisiae deletion strains, locus YNL153C, strain GIM3, stronger effect = lower value"}, "[20]": {"settings": "S. cerevisiae deletion strains, locus YNL298W, strain CLA4 (second series), stronger effect = lower value"}, "[21]": {"settings": "S. cerevisiae deletion strains, locus YNL322C, strain KRE1, stronger effect = lower value"}, "[22]": {"settings": "S. cerevisiae deletion strains, locus YNR030W, strain Alg12, stronger effect = lower value"}, "[23]": {"settings": "S. cerevisiae deletion strains, locus YOL006C, strain TOP1, stronger effect = lower value"}, "[24]": {"settings": "S. cerevisiae deletion strains, locus YPL055C, strain LGE1, stronger effect = lower value"}, "[25]": {"settings": "S. cerevisiae deletion strains, locus YPL241C, strain CIN2, stronger effect = lower value"}, "[26]": {"settings": "S. cerevisiae deletion strains, locus YPR135W, strain CTF4, stronger effect = lower value"}},
  "note": "Values joined by “and” are separate entries in the source; they are usually repeats but may differ in a detail not shown here. Equal entries are not always repeated. About 2,000 (36%) of roughly 5,500 compounds were called active. Roughly 18% stayed inconclusive and do not appear here. The list shows a part of the results. A number with no mark means an inactive call. Cut-off read from the data, not from the text of the source: active = normalized growth mostly below about 0.91 (no sharp cut-off); inconclusive = no clear call, values can overlap the other calls; inactive = mostly above about 0.92.",
  "data": [
    {"smiles": "S=C(NCc1cccnc1)Nc1ccccc1Cl", "values": [
      {"measurement": "normalized growth", "setting": "[1]", "result": 0.987},
      {"measurement": "normalized growth", "setting": "[2]", "result": 1},
      {"measurement": "normalized growth", "setting": "[3]", "result": 0.988},
      {"measurement": "normalized growth", "setting": "[4]", "result": 0.989},
      {"measurement": "normalized growth", "setting": "[5]", "result": 0.953},
      {"measurement": "normalized growth", "setting": "[6]", "result": 0.975},
      {"measurement": "normalized growth", "setting": "[7]", "result": 0.989},
      {"measurement": "normalized growth", "setting": "S. cerevisiae deletion strains, locus YGR229C, strain SMI1, stronger effect = lower value", "result": 0.991},
      {"measurement": "normalized growth", "setting": "[8]", "result": "0.538 (active)"},
      {"measurement": "normalized growth", "setting": "[9]", "result": 1.01},
      {"measurement": "normalized growth", "setting": "[10]", "result": 0.984},
      {"measurement": "normalized growth", "setting": "[11]", "result": 1.02},
      {"measurement": "normalized growth", "setting": "[12]", "result": 0.939},
      {"measurement": "normalized growth", "setting": "[13]", "result": 0.987},
      {"measurement": "normalized growth", "setting": "[14]", "result": "0.584 (active)"},
      {"measurement": "normalized growth", "setting": "[15]", "result": 0.982},
      {"measurement": "normalized growth", "setting": "[16]", "result": 0.953},
      {"measurement": "normalized growth", "setting": "[17]", "result": 0.992},
      {"measurement": "normalized growth", "setting": "[18]", "result": 0.968},
      {"measurement": "normalized growth", "setting": "S. cerevisiae deletion strains, locus YNL128W, strain TEP1, stronger effect = lower value", "result": 0.994},
      {"measurement": "normalized growth", "setting": "[19]", "result": 0.98},
      {"measurement": "normalized growth", "setting": "[20]", "result": 0.959},
      {"measurement": "normalized growth", "setting": "[21]", "result": 1},
      {"measurement": "normalized growth", "setting": "[22]", "result": 0.987},
      {"measurement": "normalized growth", "setting": "[23]", "result": 1},
      {"measurement": "normalized growth", "setting": "[24]", "result": 0.961},
      {"measurement": "normalized growth", "setting": "[25]", "result": 0.97},
      {"measurement": "normalized growth", "setting": "[26]", "result": 0.745}
    ]},
    {"smiles": "S=C(NCc1ccccc1)Nc1ccc(Cl)c(Cl)c1", "values": [
      {"measurement": "normalized growth", "setting": "[1]", "result": "0.884 (active)"},
      {"measurement": "normalized growth", "setting": "[2]", "result": 0.948},
      {"measurement": "normalized growth", "setting": "[3]", "result": "0.866 (active)"},
      {"measurement": "normalized growth", "setting": "[4]", "result": 0.935},
      {"measurement": "normalized growth", "setting": "[5]", "result": 0.917},
      {"measurement": "normalized growth", "setting": "[6]", "result": "0.835 (active)"},
      {"measurement": "normalized growth", "setting": "S. cerevisiae deletion strains, locus YGR052W, strain FMP48, stronger effect = lower value", "result": 0.878},
      {"measurement": "normalized growth", "setting": "[7]", "result": "0.9 (active)"},
      {"measurement": "normalized growth", "setting": "[8]", "result": "0.382 (active) and 0.745 (active)"},
      {"measurement": "normalized growth", "setting": "S. cerevisiae deletion strains, locus YHR079C, strain IRE1, stronger effect = lower value", "result": "0.861 (active)"},
      {"measurement": "normalized growth", "setting": "S. cerevisiae deletion strains, locus YHR082C, strain KSP1, stronger effect = lower value", "result": 0.839},
      {"measurement": "normalized growth", "setting": "[9]", "result": 0.964},
      {"measurement": "normalized growth", "setting": "S. cerevisiae deletion strains, locus YJL095W, strain BCK1, stronger effect = lower value", "result": 0.841},
      {"measurement": "normalized growth", "setting": "S. cerevisiae deletion strains, locus YJL187C, strain SWE1, stronger effect = lower value", "result": "0.891 (active)"},
      {"measurement": "normalized growth", "setting": "[10]", "result": 0.978},
      {"measurement": "normalized growth", "setting": "S. cerevisiae deletion strains, locus YJR066W, strain TOR1, stronger effect = lower value", "result": 0.845},
      {"measurement": "normalized growth", "setting": "[11]", "result": 0.897},
      {"measurement": "normalized growth", "setting": "S. cerevisiae deletion strains, locus YKL171W, strain NNK1, stronger effect = lower value", "result": 0.807},
      {"measurement": "normalized growth", "setting": "S. cerevisiae deletion strains, locus YKL190W, strain CNB1, stronger effect = lower value", "result": "0.68 (active)"},
      {"measurement": "normalized growth", "setting": "S. cerevisiae deletion strains, locus YKL203C, strain TOR2, stronger effect = lower value", "result": "0.803 (active)"},
      {"measurement": "normalized growth", "setting": "[12]", "result": "0.482 (active)"},
      {"measurement": "normalized growth", "setting": "[13]", "result": 0.938},
      {"measurement": "normalized growth", "setting": "[14]", "result": "0.332 (active)"},
      {"measurement": "normalized growth", "setting": "S. cerevisiae deletion strains, locus YLR113W, strain HOG1, stronger effect = lower value", "result": 1.06},
      {"measurement": "normalized growth", "setting": "[15]", "result": "0.701 (active)"},
      {"measurement": "normalized growth", "setting": "[16]", "result": "0.677 (active)"},
      {"measurement": "normalized growth", "setting": "[17]", "result": 0.962},
      {"measurement": "normalized growth", "setting": "[18]", "result": "0.846 (active)"},
      {"measurement": "normalized growth", "setting": "[19]", "result": "0.907 (active)"},
      {"measurement": "normalized growth", "setting": "S. cerevisiae deletion strains, locus YNL183C, strain NPR1, stronger effect = lower value", "result": 0.846},
      {"measurement": "normalized growth", "setting": "S. cerevisiae deletion strains, locus YNL207W, strain RIO2, stronger effect = lower value", "result": 0.829},
      {"measurement": "normalized growth", "setting": "[20]", "result": "0.548 (active)"},
      {"measurement": "normalized growth", "setting": "[21]", "result": 0.977},
      {"measurement": "normalized growth", "setting": "[22]", "result": "0.701 (active)"},
      {"measurement": "normalized growth", "setting": "[23]", "result": "0.251 (active)"},
      {"measurement": "normalized growth", "setting": "S. cerevisiae deletion strains, locus YOR119C, strain RIO1, stronger effect = lower value", "result": 0.77},
      {"measurement": "normalized growth", "setting": "S. cerevisiae deletion strains, locus YOR231W, strain MKK1, stronger effect = lower value", "result": 0.862},
      {"measurement": "normalized growth", "setting": "[24]", "result": "0.689 (active)"},
      {"measurement": "normalized growth", "setting": "[25]", "result": "0.691 (active)"},
      {"measurement": "normalized growth", "setting": "S. cerevisiae deletion strains, locus YPL256C, strain CLN2, stronger effect = lower value", "result": 0.916},
      {"measurement": "normalized growth", "setting": "[26]", "result": "0.471 (active)"},
      {"measurement": "normalized growth", "setting": "S. cerevisiae strains, strain wild type, stronger effect = lower value", "result": "0.828 (active)"}
    ]}
  ]
}
